# ± gives the standard deviation. Whole data set: some 3,700 sequences, median “pre-steady-state target cleavage rate” near 0.02, cut for the highest 2% near 0.23. The full list was thinned out, with the highest values kept by preference.
# System: MILI (PIWIL2) piRISC loaded with Kctd7 piRNA (26 nt)
# Assay: pre-steady-state target cleavage rate (min^-1); MIWI and MILI are mouse PIWI proteins and EfPiwi is from a freshwater sponge; tags in brackets are library labels; higher = faster piRNA-guided slicing of the target
# Conditions: guide: Kctd7 piRNA 5'p-UGUUAAUCUCUCAGAGAAGGUGACAG; auxiliary factor: 500 nM mouse GTSF1
# Experimental: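 Cleave-'n-Seq: a library of target RNAs (target site embedded in constant flanks, ACAGCATTCCGCGTTAGTGATATCCG... 5' flank; DNA-blocked outside the site) at 0.1 nM was incubated with 1 nM active mouse MILI or MIWI piRISC (synthetic 5'-monophosphorylated piRNA guide) with or without 500 nM mouse GTSF1 at 33 °C for 1 min to 16 h. Uncleaved targets were sequenced and normalised to non-target controls, and the pooled three trials were fitted to a burst-and-steady-state model to give the pre-steady-state cleavage rate (min^-1; k3 is constrained to at most 1e-4). Sequence is the target site only; target names encode pairing extent (gX:gY) and contiguous / 1-mismatch / 2-mismatch / bulge geometry. Fits with R² ≤ 0 are excluded.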
row,Sequence,pre-steady-state target cleavage rate
1,UAGUCUGUCACCUUCUCUGAGAGAUUAAAA,0.12 ± 0.031
2,UAGUGUGACACCUUCUGUGAGAGAUUAACA,0.123 ± 0.015
3,UAGUGAGUCACCUUCCUGAGAGAUUAACA,0.119 ± 0.038
4,UAGUGACACACCUUCUCUCAGAGAUUAUGA,0.00858 ± 0.0045
5,UAGUGUGUCACCUUCUCUGAGAGUUUUACA,0.14 ± 0.046
6,UAGUCUGUCACCUUCUCUGAGAGAGUAACA,0.245 ± 0.033
7,UAGUGUCUCACCUUCUCUGAGAGAUUAUGA,0.0163 ± 0.0063
8,UAGUCUGUCACCUUGCUCUGAGAGAUUAACA,0.299 ± 0.059
9,UAGUGUGUCACCAUCUCUGAGAGAUUAUGA,0.0243 ± 0.0082
10,UAGUCUGUCACCUUCAUCUGAGAGAUUAACA,0.204 ± 0.052
11,UAGUGUGUCACCUUCUUUGAGAGAUUAACA,0.229 ± 0.016
12,UAGUGAGUACCUUCUCUGAGAGAUUAACA,0.113 ± 0.014
13,UAGUCUGUCACCUUCUCAGAGAGAAUAACA,0.0517 ± 0.017
14,UAGUGUGUCAGCUUCUGUGAGAGAUUAACA,0.129 ± 0.013
15,UAGUGACAGUCAUUCUCUGAGAGAUUAACA,0.00865 ± 0.0029
16,UAGUGUGUCACCUUCUCUGAGAGAUUAACG [g2:g25:cont:t1G],0.267 ± 0.02
17,UAGUGAGUCACCUUCCUCUGAGAGAUUAACA,0.148 ± 0.019
18,UAGUGACAGACCUCUCUCUGAGAGAUUAACA,0.0375 ± 0.0076
19,UAGUCAUGUCACCUUCUCUGAGAGAUUAACA,0.238 ± 0.023
20,UAGUGACUCACCUUCUGUGAGAGUUUAACA,0.0308 ± 0.01
21,UAGUGACAGUCCUUCUAUGAGAGAUUAACA,0.0377 ± 0.013
22,UAGUGAGUCACCUUCUCUGAGAGAUCUAACA,0.171 ± 0.035
23,UAGUGACUCACCUUCUCUGAGAGUUUUACA,0.0214 ± 0.01

row,Sequence,pre-steady-state target cleavage rate
1,UAGUCUGUCACCUUCUCUGAGAGAUUUUGA,0.0133 ± 0.0061
2,UAGUGAGUCACCUUCUUGAGAGAUUAACA,0.0386 ± 0.014
3,UAGUGACACACGAUCUCUGAGAGAUUAACA,0.0352 ± 0.0045
4,UAGUGUGUCACCUGCUCUGAGAGAUUAACA,0.157 ± 0.012
5,UAGUGACUCACCUUCUCUGAGAGCAUUAACA,0.144 ± 0.016
6,UAGUCUGUCACCUGCUCUGAGAGAUUAACA,0.175 ± 0.011
7,UAGUGUGUCACCUUCUCUGAGAGAUAACA,0.0605 ± 0.02
8,UAGUGAGUCACCUUCUCUGAGAGAUUAAAA,0.135 ± 0.037
9,UAGUGUGCACCUUCUCUGAGAGAUUAACA,0.196 ± 0.024
10,UAGUCUGUCACCUUCUGUGAGAGUUUAACA,0.0702 ± 0.016
11,UAGUGAGUCACCUUCUCUGAGAGAUCAACA,0.0788 ± 0.025
12,UAGUGAGUCACCUUCUCUGUGAGAUAAACA,0.0242 ± 0.0096
13,UAGUGAGUCACCCUUCUCUGAGAGAUUAACA,0.19 ± 0.02
14,UAGUGACAGUGGAAGAGUGAGGAGAUUAACA,< 0.0001
15,UAGUCUGUCACCUCUCUCUGAGAGAUUAACA,0.164 ± 0.015
16,UAGUCUGUCACCUUCUCUGAGAGAUUUUCA,0.12 ± 0.031
17,UAGUGUGUCACCUUCUCUGAGAAUUAACA,0.0848 ± 0.036
18,UAGUGACUCACCUUCUCUGAGAGCUUAACA,0.156 ± 0.022
19,UAGUGACAGUCCUUGUGUGAGAGAUUAACA,0.0291 ± 0.0078
20,UAGUGUGUCACCUACUCUGAGAGAUUAUCA,0.239 ± 0.049
21,UAGUCUUCACCUUCUCUGAGAGAUUAACA,0.213 ± 0.019
22,UAGUGAGUCACCUUCUCUGAGAGAUUAAUA,0.217 ± 0.03
23,UAGUGAGUCACCUUCUCUGAGAGAUUAAA,0.202 ± 0.045

row,Sequence,pre-steady-state target cleavage rate
1,UAGUGACACACCAACUCUGAGAGAUUAAGA,0.018 ± 0.0037
2,UAGUCGUGUCACCUUCUCUGAGAGAUUAACA,0.199 ± 0.01
3,UAGUGUGCCACCUUCUCUGAGAGAUUAACA,0.227 ± 0.023
4,UAGUGACUCACCUUGCUCUGAGAGAUUAACA,0.048 ± 0.016
5,UAGUGUGUCACCUUCUCUGAGAGAUUAACU [g2:g25:cont:t1U],0.187 ± 0.015
6,UAGUGUGUCAGCUUCUCUGUGAGAUUAACA,0.0415 ± 0.0032
7,UAGUGUGUCACCUUCUCUGAGAGUUAAACA,0.146 ± 0.049
8,UAGUCUGUCACCUUCUCUGAGAGACUUAACA,0.145 ± 0.024
9,UAGUGACAGUCCUUCUCUGAUGAGAUUAACA,0.00278 ± 0.0025
10,UAGUGACAGUCCUUCUCUAAGAGAUUAACA,0.0523 ± 0.012
11,UAGUGUGUCACCUUUCUGAGAGAUUAACA,0.0596 ± 0.013
12,UAGUGUCUCACCUUCUCUGAGAGUUUAACA,0.286 ± 0.038
13,UAGUGACAGACCGUCUCUGAGAGAUUAACA,0.0355 ± 0.0065
14,UAGUGACACACCUUCUCUGAGAGAAAUACA,0.0296 ± 0.013
15,UAGUCUGUCACCUUCUCUGAGAGGAUUAACA,0.174 ± 0.019
16,UAGUGAGUCACCUUCUCUGAGAGUUAAACA,0.297 ± 0.086
17,UAGUGAGUCACCUUCUCUGAGAGAUUAUCA,0.197 ± 0.037
18,UAGUGACAGUCCUUCUCUGAGUCAUUAAGA,< 0.0001
19,UAGUCUGUCACCUUCUCUGAGAGCUUAACA,0.148 ± 0.016
20,UAGUGACACACCAUCUCUGAGAGAUUAUGA,0.00752 ± 0.0041
21,UAGUGAGUCACCUUCUCUGAGAGAUUAACA [g2:g24:cont:t1A],0.25 ± 0.021
22,UAGUGACUCACCUUCUCUGAGAGUUUAACA,0.118 ± 0.028
23,UAGUGACAGUGGAACACUGAGACAUUAACA,< 0.0001

row,Sequence,pre-steady-state target cleavage rate
1,UAGUGACAGUGGAAGUCUGAGAGUUAAACA,< 0.0001
2,UAGUCUGUCACCUUCUCUCUGAGAUUAACA,0.00967 ± 0.0028
3,UAGUGUGUCACCUUCUCUGAGAGAUUACA,0.122 ± 0.036
4,UAGUGAGUCACCUUCUCUGAGAGAUAAACA,0.249 ± 0.052
5,UAGUGUGUCACCUUCUCUGAGAGAUUGACA,0.25 ± 0.063
6,UAGUCUGUCACCUUCUCUGAGAGACUAACA,0.149 ± 0.027
7,UAGUCUGUCAGCUUCACUGAGAGAUUAACA,0.0681 ± 0.0072
8,UAGUGACUCACCUUCUCGAGAGAUUAACA,0.02 ± 0.0065
9,UAGUGACAGACCUUGUCUGACAGAUUAACA,0.0121 ± 0.0036
10,UAGUGACACACCUUCUCUGAGAGAUUAACA [g2:g22:cont:t1A],0.178 ± 0.01
11,UAGUGACACACCUUCUCUGAGAGAUUUAACA,0.243 ± 0.023
12,UAGUGACUCACCUUCUCUGAGAGAUUUUCA,0.0728 ± 0.019
13,UAGUGAGUCACCUUCUCUGAGAGAUUAACG [g2:g24:cont:t1G],0.284 ± 0.021
14,UAGUCUGUCACCUUGUCUGAGAGAUUAACA,0.133 ± 0.016
15,UAGUGUCAGACCUUCUCUGAGAGAUUAACA,0.108 ± 0.012
16,UAGUGAGUCACCUUCUUUGAGAGAUUAACA,0.334 ± 0.029
17,UAGUGAGUCACCUUCUCCGAGAGAUUAACA,0.394 ± 0.084
18,UAGUGUGUCACCUUCUCUGAGAGAUUUAACA,0.391 ± 0.052
19,UAGUGACUCAGCUUGUCUGAGAGAUUAACA,0.112 ± 0.0088
20,UAGUGACAGACCUUCUCUGAGACGAUUAACA,0.0176 ± 0.0081
21,UAGUGACACACCUUCUCUGAGAGAUUACA,0.0753 ± 0.023
22,UAGUCUGUCACCUUCUCUGAGAGAAUUAACA,0.32 ± 0.051

# Reference: the supplement of paper PMC10338343
